What was measured:
Assay in all cases: growth inhibition (% activity, log2 RLU normalised to DMSO / staurosporine); higher = more growth inhibition
Conditions in all cases: 33 µM
DIPGX29 = system: DIPGX29 (H3.3 K27M diffuse intrinsic pontine glioma line)
Outline: (§1)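 Approved drugs were tested in triplicate at a single final concentration of about 33 μM for 7 days at 37 °C, 5% CO2, on pHGG cell lines and H9-derived neural stem cells. Readout was CellTiter-Glo luminescence, log2-transformed and scaled per plate to % activity between solvent and positive control wells. The median over replicates gives the growth-inhibition value.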

DIPGX37 = system: DIPGX37 (H3.3 K27M diffuse intrinsic pontine glioma line)
Outline: as §1

DIPGX7 = system: DIPGX7 (H3.3 K27M diffuse intrinsic pontine glioma line)
Outline: as §1

DIPGX9 = system: DIPGX9 (diffuse intrinsic pontine glioma line)
Outline: as §1

HGGX39 = system: HGGX39 (paediatric high-grade glioma line)
Outline: as §1

HGGX6 = system: HGGX6 (H3.3 G34R paediatric high-grade glioma line)
Outline: as §1

HNSC = system: HNSC
Outline: as §1

SUDIPGIV = system: SUDIPGIV (diffuse intrinsic pontine glioma line)
Outline: as §1

SUDIPGVI = system: SUDIPGVI (diffuse intrinsic pontine glioma line)
Outline: as §1

SUDIPGXIII = system: SUDIPGXIII (diffuse intrinsic pontine glioma line)
Outline: as §1

SMILES	growth inhibition (DIPGX29) [%]	growth inhibition (DIPGX37) [%]	growth inhibition (DIPGX7) [%]	growth inhibition (DIPGX9) [%]	growth inhibition (HGGX39) [%]	growth inhibition (HGGX6) [%]	growth inhibition (HNSC) [%]	growth inhibition (SUDIPGIV) [%]	growth inhibition (SUDIPGVI) [%]	growth inhibition (SUDIPGXIII) [%]
CCCc1nc(C)c2c(=O)nc(-c3cc(S(=O)(=O)N4CCN(CC)CC4)ccc3OCC)[nH]n12	-1.2	-1.39	-0.617	0.618	1.97	2.02	-2.13	0.711	0.112	
CC(C)[C@H]1CC[C@H](C(=O)N[C@H](Cc2ccccc2)C(=O)O)CC1	-0.743	0.294	0.0113	0.231	1.32	1.09	-0.0956	-1.21	-0.179	
CCCCCCCCCCCCCCCC(=O)O[C@@H]1[C@@H](O)[C@@H](O)[C@@H]([C@H](NC(=O)[C@@H]2C[C@@H](CCC)CN2C)[C@H](C)Cl)O[C@@H]1SC	0.38	-0.882	0.64	-0.0578	2.42	2.01	-1.46	1.12	0.759	-0.501
CNC(=O)c1ccccc1Sc1ccc2c(/C=C/c3ccccn3)n[nH]c2c1	12.6	6.36	11.4	17.5	10.9	20.3	60.4	4.73	0.631	5.66
C#C[C@]1(O)CC[C@H]2[C@@H]3CCC4=CC(=O)CC[C@@H]4[C@H]3CC[C@@]21C	-0.22	3.5	1.4	2.42	4.07	7.23	6.68	-0.735	0.661	
O=C(O)c1cccnc1Nc1cccc(C(F)(F)F)c1	-0.796	3.58	-0.0228	0.51	1.81	2.52	-1.26	-3.93	2.23	
C[C@@H](O)[C@H]1C(=O)N2C(C(=O)OCOC(=O)C(C)(C)C)=C(SC3CN(C4=NCCS4)C3)[C@H](C)[C@H]12	-0.211	2.3	0.926	0.809	1.15	0.471	-0.363	-0.736	2.12	
CC(C)n1c(/C=C/[C@@H](O)C[C@@H](O)CC(=O)O)c(-c2ccc(F)cc2)c2ccccc21	4.64	0.671	6.29	6.39	18.7	10.2	26.9	26.2	0.023	3.96
Cc1ncc([N+](=O)[O-])n1CC(C)O (configuration not stated)	-2.47	-0.804	-1.3	0.505	-1.86	0.138	-4.53	-1.52	-0.382	
CC[C@H]1OC(=O)[C@H](C)[C@@H](O[C@H]2C[C@@](C)(OC)[C@@H](O)[C@H](C)O2)[C@H](C)[C@@H](O[C@@H]2O[C@H](C)C[C@H](N(C)C)[C@H]2O)[C@](C)(O)C[C@@H](C)[C@@H]2N[C@@H](COCCOC)O[C@H]([C@H]2C)[C@]1(C)O	-1.13	-1.4	-1.51	-0.804	-0.699	-1.07	-4.19	-1.28	-0.768	
COc1cc2c(cc1OC)CC(=O)N(CCCN(C)C[C@H]1Cc3cc(OC)c(OC)cc31)CC2	-0.791	1.83	1.52	1.21	2.26	0.769	7.75	0.5	1.04	
COc1ncnc(NS(=O)(=O)c2ccc(N)cc2)c1OC	0.769	2.24	1.07	2.03	0.995	1.53	-1.3	-0.0587	-0.393	1.69
CC[C@H]1OC(=O)[C@H](C)[C@@H](O[C@H]2C[C@@](C)(OC)[C@@H](O)[C@H](C)O2)[C@H](C)[C@@H](O[C@@H]2O[C@H](C)C[C@H](N(C)C)[C@H]2O)[C@](C)(O)C[C@@H](C)/C(=N\OCOCCOC)[C@H](C)[C@@H](O)[C@]1(C)O	-1.55	-0.523	-0.0281	1.56	1.63	0.659	-0.847	0.447	-0.66	
Cc1onc(-c2ccccc2)c1-c1ccc(S(N)(=O)=O)cc1	0.8	1.05	0.883	0.672	3.67	2.37	-0.462	-2.73	2.54	
CCC(C)n1ncn(-c2ccc(N3CCN(c4ccc(OCC5COC(Cn6cncn6)(c6ccc(Cl)cc6Cl)O5)cc4)CC3)cc2)c1=O (configuration not stated)	-0.782	1.27	1.59	1.24	4.33	1.37	7.95	1.44	1.98	
Oc1c(Br)cc(Br)c2cccnc12	-0.427	0.213	1.4	1.88	2.61	1.93	-0.441	0.619	2.93	
CN(C)CCC=C1c2ccccc2CCc2ccccc21	0.114	2.57	1.28	1.79	5.11	2.03	0.41	1.93	2.05	
O=c1ccc2ccccc2o1	0.12	0.196	-0.587	2.02	1.94	0.845	-0.623	-0.0159	1.45	
CC1(C)S[C@@H]2[C@H](NC(=O)Cc3ccccc3)C(=O)N2[C@H]1C(=O)O	-0.211	1.76	0.712	0.921	2.76	0.0221	1.53	0.754	0.396	
CCCN1CCCC[C@H]1C(=O)Nc1c(C)cccc1C	-0.141	1.83	0.26	0.846	2.25	1.44	-0.32	-1.01	0.908	
Cc1ccc(S(=O)(=O)NC(=O)NN2CCCCCC2)cc1	-1.75	0.973	-0.7	-1.05	0.24	1.06	-3.09	-2.7	-0.0433	
CCn1cc(C(=O)O)c(=O)c2ccc(C)nc21	-2.16	-2.18	-0.91	0.0696	-0.871	0.278	-2.82	-0.499	-1.38	

SMILES	growth inhibition (DIPGX29) [%]	growth inhibition (DIPGX37) [%]	growth inhibition (DIPGX7) [%]	growth inhibition (DIPGX9) [%]	growth inhibition (HGGX39) [%]	growth inhibition (HGGX6) [%]	growth inhibition (HNSC) [%]	growth inhibition (SUDIPGIV) [%]	growth inhibition (SUDIPGVI) [%]	growth inhibition (SUDIPGXIII) [%]
N#CC1(c2ccc(NC(=O)c3cccnc3NCc3ccncc3)cc2)CCCC1	1.93	-3.69	2.91	3.39	8.17	4.45	1.96	7.08	-1.37	
C=C(c1ccc(C(=O)O)cc1)c1cc2c(cc1C)C(C)(C)CCC2(C)C	8.85	-3.45	11	10.4	12.4	9.38	14.6	6.25	9.87	
CC(C)NCC(O)COc1cccc2ccccc12 (configuration not stated)	-0.19	-0.496	-0.508	1.12	0.98	0.0936	-3.29	-1.1	0.673	
O[C@@H]1CO[C@H]2[C@@H]1OC[C@@H]2O	-2.46	0.0638	-2.43	-0.699	0.692	0.785	-3.92	-2.68	-0.216	
CCCCCCCN(CC)CCCC(O)c1ccc(NS(C)(=O)=O)cc1 (configuration not stated)	-0.358	0.859	2.25	1.97	2.78	0.985	-2.1	0.633	1.61	
COC(=O)C1=CO[C@@H](O[C@@H]2O[C@H](CO)[C@@H](O)[C@H](O)[C@H]2O)[C@@H]2C(CO)=CC[C@H]12	-1.79	-0.171	-2.08	0.601	0.266	2.37	-2.11	-1.32	-2.76	
CCn1nc(C(=O)O)c(=O)c2cc3c(cc21)OCO3	0.16	0.624	-0.169	-0.854	0.711	1.66	0.841	-0.519	-0.803	0.089
CC(=O)Oc1cc(C(F)(F)F)ccc1C(=O)O	-1.87	-1.02	-1.55	-0.552	-0.882	0.0377	-4.31	-2.59	-2.15	-2.75
Cc1c(O)c(=O)ccn1C	-0.259	-0.497	-0.173	1.03	0.26	1.77	-3.85	-2.04	0.573	
CC[C@H]1OC(=O)[C@H](C)[C@@H](O[C@H]2C[C@@](C)(OC)[C@@H](O)[C@H](C)O2)[C@H](C)[C@@H](O[C@@H]2O[C@H](C)C[C@H](N(C)C)[C@H]2O)[C@](C)(O)C[C@@H](C)C(=O)[C@H](C)[C@@H](O)[C@]1(C)O	0.288	-2.96	0.845	0.939	1.08	-0.333	2.65	1.14	2.66	-1.2
O=c1cc[nH]c(=O)[nH]1	0.309	2.71	0.41	1.11	0.158	0.91	-1.21	0.441	1.23	-16.8
N=C(N)c1ccc(N=NNc2ccc(C(=N)N)cc2)cc1	-2.11	-3.98	-0.967	-1.13	7.13	4.38	-4.44	15.4	0.511	
Cc1c(Nc2ncccc2C(=O)O)cccc1C(F)(F)F	0.454	2.84	0.522	1.64	1.78	3.08	1.18	-3.76	2.1	
NC(=O)CC[C@H](N)C(=O)O	-1.66	0.802	-0.27	0.17	-0.498	-1.45	-2.34	-1.24	1.4	-0.384
CC(C)(C)C(=O)C(Oc1ccc(Cl)cc1)n1ccnc1 (configuration not stated)	0.826	1.56	3.93	1.25	5.9	4.74	5.37	7.06	2.6	
CC(=O)OCC(CCn1cnc2cnc(N)nc21)COC(C)=O	-2.6	-4.6	-0.979	-2.76	-5.59	-3.73	33.5	-3.45	-13	2.17
CCOC(=O)CCC(=O)O[C@H]1[C@H](O[C@@H]2[C@@H](C)[C@H](O[C@H]3C[C@@](C)(OC)[C@@H](O)[C@H](C)O3)[C@@H](C)C(=O)O[C@H](CC)[C@@](C)(O)[C@H](O)[C@@H](C)C(=O)[C@H](C)C[C@@]2(C)O)O[C@H](C)C[C@@H]1N(C)C	-2.45	-0.105	1.67	-1.7	-1.58	-2.75	19.9	-1.78	-9.9	2.09
COc1nc(C)nc(Cl)c1NC1=NCCN1	-1.42	-1.39	-1.95	-1.31	0.125	-1.01	-1.76	-1.72	-2.98	-0.769
O=C(O)c1ccc(NC(=O)[C@H](Cc2ccc(O)cc2)NC(=O)c2ccccc2)cc1	-3.5	-1.5	-2.53	-1.13	-2.55	-0.845	-2.41	-2.35	0.761	-0.558
N=C(N)NCCC[C@H](N)C(=O)O	-2.37	0.109	0.302	-2.03	-0.487	-4.08	2.28	-1.68	-2	-0.232
CN1C(CCl)Nc2cc(Cl)c(S(N)(=O)=O)cc2S1(=O)=O (configuration not stated)	1.82	1.82	1.38	0.87	2.55	3.08	1.19	0.139	1.21	-13.7
